Out of some 1,400 compounds screened, about 560 (40%) were called active. So high a share suggests a set chosen from earlier hits. This is one part of the list. A number with no mark means an inactive call.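 How the source made its calls: active means mean inhibition over duplicate tests at 10 µM above 50%; inactive means the rest.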

The assay is described as follows: ASC/caspase-1 reporter retest in S. cerevisiae at one dose, specificity check for NALP1 project (AID 488857). The note with it: S. cerevisiae ASC/Caspase-1, beta-galactosidase luminescence, 24 h; at 10 µM; stronger effect = higher value.
Turning to `O=C(/C=C/c1ccccc1)N1CCC(c2ccccc2)C1` (stereo not drawn), the inhibition (as a rule, the drop in the measured response relative to a control, in per cent) is 62.6% (active).
The figure for `Cc1ccn2cc(-c3ccc(NC(=O)c4ccco4)cc3)nc2c1` is 86.5% (active); for `Cc1ccc(NC(=O)CN(C)C(=O)COc2cccc3cccnc23)cc1` it is 21.4%; for `Clc1ccc2c(N/N=C/c3ccccc3Br)ccnc2c1` it is 31.4%.
Regarding `COc1ccc(CCN(C)C2CC(=O)N(c3ccccc3)C2=O)cc1OC` (stereo not drawn), the inhibition was 51% (active).
The same measure for `CSCc1ccc(C(=O)Nc2cc(C)cc(C)c2)cc1`: 82.3% (active).
Regarding `c1ccc(CC2CCN(c3nnnn3-c3ccccc3)CC2)cc1`, the inhibition is 39.6%.
Consider `CS(=O)(=O)N1N=C(c2ccco2)CC1c1ccc(Cl)cc1` (stereo not drawn), for which the inhibition is 27.9%.
As to `CCCCCCOc1ccc(-c2ccc(C#N)cn2)cc1`, the inhibition was 37.6%.
The same measure for `Cc1c(Cl)cccc1NC(=O)c1cccc(OC(F)F)c1`: 68.8% (active).
On to `COC(=O)c1c(N)c(C#N)c2n1CCCCC2`, for which the inhibition was 37.8%.
As to `N#CC(C#N)=C1C=CC=CN1/C(=C\c1ccccc1Cl)C(=O)c1ccccc1`, the inhibition was 17.6%.
Consider `COC(=O)Cn1nc(-c2ccccc2)c2ccccc21`, for which the inhibition is 99.4% (active).
On to `COCCNC(=O)CCc1ccc(S(=O)(=O)Nc2ccc(C)cc2)cc1`, for which the inhibition was 25.9%.
For `O=C(c1ccccc1-c1ccccc1)N1CCN(c2ccccn2)CC1`, the inhibition was 35.6%.
The same measure for `O=C(CC(O)(C(F)(F)F)C(F)(F)F)Nc1ccc(Cl)c(Cl)c1`: 97% (active); for `CCCC(CCC)c1nc2ccncc2[nH]1`: 39.7%; for `O=C(CNC(c1ccccc1)c1ccccc1)Nc1c(F)cccc1F`: 39.8%.
On to `O=C(O)c1ccc2c(c1)N(Cc1cccc(F)c1)C(=O)CS2`, for which the inhibition is 19.6%.
In the case of `O=C(O)CCCCc1nc2ccccc2s1`, the inhibition is 32%.
Regarding `CCOC(=O)c1nc(C)sc1-c1ccnn1S(=O)(=O)c1ccc(C)cc1`, the inhibition is 45.4%.
Regarding `O=C1CSC(=S)N1c1ccc(O)cc1`, the inhibition was 98.2% (active).
In the case of `C=CCNCCOCCSc1ccc(Cl)cc1`, the inhibition was 42.4%.
Take `CCOC(=O)c1c(C)c(C(=O)NCCCOC(C)C)c(C)n1C`: the inhibition was 26.7%.
`O=C(c1ccco1)N1CCN(Cc2cn[nH]c2-c2cccc3ccccc23)CC1`: the inhibition was 26%.
The same measure for `Cc1cc(C)cc(NS(=O)(=O)c2ccc(NC(=S)Nc3ccccc3)cc2)c1`: 23.9%; for `COc1ccc(/C=C2/CCc3ccccc3C2=O)cc1OC`: 61.4% (active); for `O=C(Nc1cccnc1)Nc1ccc2c(c1)OCO2`: 43.5%.
As to `C=CCNCCCCOc1ccc(Br)cc1C`, the inhibition was 46.5%.
`O=c1[nH][nH]c(-c2ccccc2O)c1C(C[N+](=O)[O-])c1ccc(Cl)cc1Cl` (stereo not drawn): the inhibition is 42.1%.
Regarding `C/C(=N\NC(=O)c1c[nH]c2ccccc12)c1ccco1`, the inhibition is 40.6%.
The figure for `O=C(/C=C/c1cccs1)c1cc(Br)ccc1OC(=O)N1CCOCC1` is 45.4%; for `NC(=NCCc1ccc(Cl)cc1)NS(=O)(=O)c1ccc(F)cc1` it is 23.1%; for `CN(C)CCN(C(=O)/C=C/c1cccs1)c1nc2c(F)cc(F)cc2s1` it is 65.1% (active).
As for `CC1=NNC(=O)/C1=C\c1cn(-c2ccccc2)nc1-c1cccs1`, the inhibition is 89.6% (active).
In the case of `CCOC(=O)Nc1ccc2c(C)cc(=O)oc2c1`, the inhibition was 58.4% (active).
Regarding `Cc1cc(C)cc(-n2nnc(C(=O)NCc3ccccc3)c2N)c1`, the inhibition was 53.6% (active).
As to `Cc1cccc(N2C(=O)CC(Sc3ccccc3C(=O)O)C2=O)c1` (stereo not drawn), the inhibition was 49.3%.
As for `O=C1OC(/C=C/c2ccc(Cl)cc2)=NC/1=C/c1ccco1`, the inhibition was 39.5%.
In the case of `Cc1nc2cc(-c3ccc(Cl)cc3)nn2c(C)c1CCC(=O)NC(C)c1ccc2c(c1)OCCO2` (stereo not drawn), the inhibition is 49%.
For `COC(=O)c1ccc(C(=O)OC)c(NC(=O)COC(=O)C2CCCCC2)c1`, the inhibition is 35.8%.
The figure for `O=C(N/N=C\c1cccc([N+](=O)[O-])c1O)C1COc2ccccc2O1` (stereo not drawn) is 81.3% (active); for `CCc1ccc(C(=O)NCc2ccc(Cl)cc2Cl)cc1` it is 49.6%.
For the compound `O=C(COc1ccc(Cl)cc1)Nc1ccc2c(c1)CCC2`, the inhibition was 71.5% (active).
The same measure for `CCCn1c(-c2cccnc2Cl)nc2cc(Cl)c(Cl)cc21`: 47.9%; for `O=c1ncn(-c2cccc(F)c2)c2ncccc12`: 35.6%.
The figure for `O=C1/C(=C\c2cccnc2)CN(Cc2ccccc2)C/C1=C\c1cccnc1` is 30.4%; for `COc1ccc(S(=O)(=O)N(CC(=O)N2CCOCC2)Cc2ccccc2)cc1C` it is 40.5%.
With `O=C1c2ccccc2-c2cccc(NS(=O)(=O)c3ccc(C(F)(F)F)cc3)c21`, the inhibition is 36.2%.
Consider `CCCCOc1ccc(C(=O)CCN2CCCCC2)cc1`, for which the inhibition is 32.5%.
As to `COc1ccc(CC2(C)OC(c3ccc(C)cc3)=NN2C(C)=O)cc1` (stereo not drawn), the inhibition was 59% (active).
For `C=C(C)COc1ccc2c(CC)cc(=O)oc2c1C`, the inhibition was 61.5% (active).
Take `Cc1[nH][nH]c(=O)c1C(c1ccc(-c2ccc(Cl)c(Cl)c2)o1)c1c(C)[nH][nH]c1=O`: the inhibition is 39.9%.
Take `O=C1CC(c2ccccc2Cl)CC(O)=C1C=Nc1ccccc1` (stereo not drawn): the inhibition was 61.9% (active).
In the case of `COc1ccc(CNCC(O)(c2ccccc2)c2ccc(Cl)cc2)cc1` (stereo not drawn), the inhibition is 60% (active).
With `COc1ccc(C(=O)/C=C/c2ccc(OC)c(CN3CCOCC3)c2)cc1`, the inhibition was 66% (active).
In the case of `CCOC(=O)N1CCC(=NNS(=O)(=O)c2cccc([N+](=O)[O-])c2)CC1`, the inhibition was 31.6%.
The figure for `CC1CCCCN1C(=S)NCCc1ccccc1` (stereo not drawn) is 59.1% (active).
For `CCOC(=O)C1CCCN(C2CC(=O)N(c3cccc(C(F)(F)F)c3)C2=O)C1` (stereo not drawn), the inhibition was 42.8%.
For the compound `CCOc1ccccc1NC(=O)/C=C/C(N)=O`, the inhibition was 59.4% (active).
Turning to `CCCc1cc(C(=O)Nc2c(C)n(C)n(-c3ccccc3)c2=O)no1`, the inhibition was 16.9%.
The figure for `OC(CNCCc1ccc(C(F)(F)F)cc1)COc1cccc2ccccc12` (stereo not drawn) is 59.9% (active).
Turning to `CNc1nc(SCc2ccccc2Cl)nc2c1CCCC2`, the inhibition is 97.2% (active).
For `CCn1c(SCC(=O)Nc2oc(-c3ccccc3)c(-c3ccccc3)c2C#N)nnc1-c1cc(OC)cc(OC)c1`, the inhibition was 25.9%.
Consider `CCCCNc1nc2ccccc2[nH]1`, for which the inhibition is 31.2%.
Consider `Cc1ccc(N/C=C/C(=O)C(C)(C)C)c(O)c1`, for which the inhibition was 34.2%.
Turning to `S=c1[nH]nc(-c2ccco2)n1/N=C/c1cccc(Cl)c1Cl`, the inhibition was 65.7% (active).
In the case of `COc1ccccc1N1CCN(CCCCOc2cccc3ccccc23)CC1`, the inhibition is 63.3% (active).
The figure for `CC(NC(=O)/C(C#N)=C/c1ccc([N+](=O)[O-])o1)c1ccccc1` (stereo not drawn) is 36.7%; for `CCn1c(C)[n+](CC(O)COCC2CC=CCC2)c2ccccc21` (stereo not drawn) it is 41.3%.
On to `CCOC(=O)NC1(NCc2ccccc2)Oc2ccccc2O1`, for which the inhibition was 38.3%.
The same measure for `Cc1cc(Cl)c(OCCCN2CCCCC2)c(Br)c1`: 24.1%; for `O=C(CCSCc1cccc(Cl)c1)NCCc1ccccc1`: 64.2% (active); for `Cc1c(C(=O)NCC2COc3ccccc3O2)oc2ccc(S(=O)(=O)N3CC(C)CC(C)C3)cc12` (stereo not drawn): 30.4%.
`Cc1oc(C(=O)O)cc1COc1ccc2c3c(c(=O)oc2c1)CCC3`: the inhibition was 46.1%.
Take `CC1CCCCN1C(=S)Nc1ccc2nc3n(c(=O)c2c1)CCCCC3` (stereo not drawn): the inhibition was 40.4%.
As to `Clc1ccc(SCCCCN2CCOCC2)cc1`, the inhibition is 36.5%.
With `O=C1Cc2ccccc2C(=O)N1OCc1ccc(Cl)cc1Cl`, the inhibition was 29.5%.
Take `CCN(CC)S(=O)(=O)c1cccc(C(=O)N[C@H](C(=O)O)C(C)C)c1`: the inhibition is 45.6%.
As to `COC(=O)Nc1nc(C)c(C(=O)c2ccccc2)s1`, the inhibition was 47.8%.
The figure for `c1csc(C2Nc3ccccc3-c3nc4ccccc4n32)c1` (stereo not drawn) is 64.8% (active); for `CC1CCCC/C1=N\Nc1ccc(S(N)(=O)=O)cc1[N+](=O)[O-]` (stereo not drawn) it is 25.7%.
As for `CC(NCCC(c1ccccc1)c1ccccc1)c1ccccc1` (stereo not drawn), the inhibition is 50.4% (active).
In the case of `CCOc1cc(CNC2CCCC2)cc(Cl)c1OCc1ccc(F)cc1`, the inhibition is 60.9% (active).
Consider `COc1ccc(C(=O)c2c(C(F)(F)F)oc3c2C(=O)c2ccccc2C3=O)cc1`, for which the inhibition was 20.5%.
With `O=C(Nc1ccc(F)cc1)c1cccnc1N1CCCCC1`, the inhibition was 43.2%.
As for `Cc1c(NC(=O)c2cc3c(s2)-c2ccccc2OC3)cccc1[N+](=O)[O-]`, the inhibition is 72% (active).
In the case of `CCn1c(=O)cc(SCC(=O)N2CCN(C3CCCCC3)CC2)c2ccccc21`, the inhibition was 29.9%.
The figure for `CCSc1nnc(NC(=O)c2ccc(C)o2)s1` is 59.5% (active).
The same measure for `O=C(c1ccc2c(Cl)c3c(nc2c1)CCCC3)N1CCN(c2ccc(F)cc2)CC1`: 61.5% (active); for `O=C1c2ccccc2C(O)N1c1cccnc1` (stereo not drawn): 23.4%.
Take `Cc1ccc(NC(=O)CNc2ccc(OC(C)C)cc2)cc1`: the inhibition was 39.6%.
The figure for `O=C(/C=C/c1cccc([N+](=O)[O-])c1)c1ccco1` is 36%; for `C/C(=N\N(C)C)C1=C(O)c2ccccc2C1=O` it is 32.5%; for `O=C(c1cc(-c2ccc(O)cc2)on1)N1CCc2ccccc2C1` it is 58.4% (active).
On to `CC(C)NCCOCCOc1ccc(Cl)cc1Br`, for which the inhibition was 39.3%.
On to `NC(=O)C1(N2CCCCC2)CCN(Cc2nc(-c3cccs3)no2)CC1`, for which the inhibition was 24.1%.
Regarding `CCSc1nnc(-c2ccncc2)n1Cc1ccccc1`, the inhibition is 23.7%.
On to `CCOC(=O)N/N=C/c1ccc(N(CC)CC)cc1O`, for which the inhibition was 72.5% (active).
Consider `CC(C)C(=O)Nc1ccc(Nc2ccccc2)cc1`, for which the inhibition is 68.2% (active).
As for `O=C(c1ccccc1)c1ccc(OCC(O)CNC2CCCc3ccccc32)cc1` (stereo not drawn), the inhibition is 38.8%.
On to `O=C(/C=C/c1ccccn1)c1ccc(Br)cc1O`, for which the inhibition is 85.5% (active).
Take `CCCCCCC(=O)N(O)C1CC(=O)N(Cc2ccccc2)C1=O` (stereo not drawn): the inhibition was 27.9%.
